# PubChem BioAssay AID720564 (Broad Institute, 2013)
# The list shows a part of the results. Calls of active or inactive are those of the source.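 The calls were made as follows: active = luminescence drop, with half-maximal potency fitted within twice the sample's top valid dose (cut at about 70 µM in these data); inactive = the rest, including signal moving the wrong way.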
# Assay: dual-tagged ARNT PAS-B bead signal quenchers – biochemical, dry powder, artefact control for ARNT/TACC3 disruptor project, dose response (AID 720564)
# Settings: Dual-tagged His-ARNT PASB-GST AlphaScreen artifact counter-screen
row,Compound,AC50
1,CCCCC(=O)NC(c1ccco1)c1ccc2cccnc2c1O (stereo not drawn),13.8 µM (active)
2,O=C(CSc1ccc(-c2ccccn2)nn1)Nc1ccccc1,15.3 µM (active)
3,COc1ccc(-c2nnc(NC(=O)c3ccc(S(=O)(=O)N4CCC(C)CC4)cc3)o2)cc1,67.7 µM (active)
